Measurements taken from PubChem BioAssay AID1159580 (chemical genetic matrix, 2015).
Values joined by “and” are separate entries in the source; they are usually repeats but may differ in a detail not shown here. Identical values can stand only once. The whole screen tested about 5,500 compounds, of which about 2,000 (36%) were called active. Not shown: some 18% with an inconclusive outcome. Rule as the data show it: active = normalized growth mostly below about 0.91 (no sharp cut-off); inconclusive = no clear call, values can overlap the other calls; inactive = mostly above about 0.92. This is one part of the list.

Experiment: chemical genetic growth profiling, strain panel (AID 1159580);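 also: tested at 20 µM; growth read once vehicle control cultures reached saturation at 30 °C; 1 = growth at the plate median or of vehicle wells; lower values mean less growth of the strain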
Conditions: S. cerevisiae deletion strains, growth OD

Measured: normalized growth

Cc1ccc(-c2cc(C(F)(F)F)nn2-c2ccc(S(N)(=O)=O)cc2)cc1
inactive: locus YAL013W, strain DEP1, active compounds read low 1 | locus YAL021C, strain ccr4, active compounds read low 1 | locus YAL026C, strain drs2, active compounds read low 1.03 | locus YAL030W, strain snc1, active compounds read low 1.03 | locus YBL061C, strain skt5, active compounds read low 1.02 | locus YBR009C, strain hhf1, active compounds read low 1.03 | locus YBR021W, strain FUR4, active compounds read low 1 | locus YBR023C, strain chs3, active compounds read low 1.02 | locus YBR171W, strain sec66, active compounds read low 1.05 | locus YBR229C, strain ROT2, active compounds read low 0.992 | locus YBR231C, strain swc5, active compounds read low 1.05 | locus YBR279W, strain paf1, active compounds read low 1.02 | locus YCL011C, strain gbp2, active compounds read low 1.03 | locus YCL016C, strain dcc1, active compounds read low 1.03 | locus YCL029C, strain bik1, active compounds read low 1.04 | locus YCL061C, strain MRC1, active compounds read low 1.02 | locus YCL069W, strain vba3, active compounds read low 1.03 | locus YCR088W, strain abp1, active compounds read low 1.02 | locus YDL005C, strain med2, active compounds read low 1.03 | locus YDL035C, strain GPR1, active compounds read low 0.979 | locus YDL040C, strain nat1, active compounds read low 1.03 | locus YDL074C, strain BRE1, active compounds read low 0.975 | locus YDL101C, strain DUN1, active compounds read low 1.02 | locus YDL134C, strain PPH21, active compounds read low 0.999 | locus YDL185W, strain tfp1, active compounds read low 1.02 | locus YDL192W, strain arf1, active compounds read low 0.998 | locus YDR001C, strain nth1, active compounds read low 1.02 | locus YDR069C, strain doa4, active compounds read low 1.02 | locus YDR101C, strain arx1, active compounds read low 1.01 | locus YDR137W, strain rgp1, active compounds read low 1.02 | locus YDR150W, strain NUM1, active compounds read low 1 | locus YDR159W, strain sac3, active compounds read low 1.02 | locus YDR162C, strain NBP2, active compounds read low 0.988 | locus YDR195W, strain ref2 1.05 | locus YDR297W, strain sur2, active compounds read low 1.02 | locus YDR318W, strain mcm21, active compounds read low 1.02 | locus YDR334W, strain swr1, active compounds read low 1.04 | locus YDR335W, strain msn5, active compounds read low 1.03 | locus YDR388W, active compounds read low 1.01 | locus YDR392W, strain spt3, active compounds read low 1.03 | locus YDR502C, strain sam2, active compounds read low 1 | locus YEL003W, strain gim4, active compounds read low 1.03 | locus YEL037C, strain rad23, active compounds read low 1.03 | locus YEL061C, strain CIN8 (second series), active compounds read low 1.04 | locus YEL061C, strain CIN8, active compounds read low 0.994 | locus YER015W, strain faa2, active compounds read low 1.03 | locus YER016W, strain bim1, active compounds read low 1.03 | locus YER110C, active compounds read low 1.02 | locus YER111C, strain swi4, active compounds read low 1.05 | locus YER155C, strain BEM2 (second series), active compounds read low 1.04 | locus YER155C, strain BEM2, active compounds read low 1.01 | locus YER167W, strain BCK2, active compounds read low 0.998 | locus YFR010W, strain ubp6, active compounds read low 1.04 | locus YGL078C, strain dbp3, active compounds read low 0.996 | locus YGL086W, strain mad1, active compounds read low 0.991 | locus YGL167C, strain pmr1, active compounds read low 1.04 | locus YGL173C, strain kem1, active compounds read low 1.01 | locus YGL227W, strain vid30, active compounds read low 1.04 | locus YGL240W, strain doc1, active compounds read low 1.04 | locus YGL248W, strain PDE1, active compounds read low 0.996 | locus YGL253W, strain hxk2, active compounds read low 1.02 | locus YGR078C, strain PAC10, active compounds read low 1.01 | locus YGR135W, strain pre9, active compounds read low 1.02 | locus YGR229C, strain SMI1, active compounds read low 0.998 | locus YGR252W, strain gcn5, active compounds read low 0.962 | locus YHR013C, strain ard1, active compounds read low 1.06 | locus YHR027C, strain rpn1, active compounds read low 1.03 | locus YHR030C, strain SLT2, active compounds read low 1.01 and 0.968 | locus YHR079C, strain IRE1 (second series), active compounds read low 1.02 | locus YHR079C, strain IRE1, active compounds read low 0.963 | locus YHR094C, strain hxt1, active compounds read low 1.01 | locus YHR129C, strain ARP1, active compounds read low 1 | locus YHR142W, strain chs7, active compounds read low 1.03 | locus YHR200W, strain rpn10, active compounds read low 1.01 | locus YIL066C, strain RNR3, active compounds read low 0.994 | locus YIL073C, strain SPO22, active compounds read low 0.994 | locus YIL125W, strain kgd1, active compounds read low 1.01 | locus YIR030C, strain dcg1, active compounds read low 1.01 | locus YJL092W, strain hpr5, active compounds read low 1.02 | locus YJL095W, strain BCK1 (second series), active compounds read low 1.02 | locus YJL095W, strain BCK1, active compounds read low 1.04 and 0.974 | locus YJL115W, strain asf1, active compounds read low 1.03 | locus YJL129C, strain trk1, active compounds read low 1.06 | locus YJL134W, strain LCB3, active compounds read low 1 | locus YJL154C, strain vps35, active compounds read low 1.02 | locus YJL164C, strain tpk1, active compounds read low 1.03 | locus YJL166W, strain qcr8, active compounds read low 1.01 | locus YJL168C, strain set2, active compounds read low 1.02 | locus YJL187C, strain SWE1 (second series), active compounds read low 1.03 | locus YJL187C, strain SWE1, active compounds read low 1.02 | locus YJR043C, strain POL32, active compounds read low 1.01 | locus YJR066W, strain TOR1, active compounds read low 0.974
